# Literature values, collected in PubChem BioAssay AID977610.
# Among all 3,600 compounds or so, about 3,600 (100%) were called active. The limit is not given here; nearly all actives have Ki up to about 18000 µM. The set was probably picked from earlier hits. The list shows a part of the results. Numbered stars: 1 amine (or outer) side, 2 acyl side, 3 side chain; on linkers, the order of the positions; unused ones are H or OH. Starred links: 1 amine or outer side, 2 acyl side, 3 side chain; linkers in the order of their positions; H or OH if unused. Positions of bridges follow the written chain, without caps; N, C: chain ends. Bridge positions count the residues as written; N and C are the ends. Square brackets hold non-standard residues; d marks the D form. Residues, ends and D or L forms follow the SMILES beside them. Peptide text beside a SMILES is read from it. X2 = CC[C@H](C)[C@H](N[*:1])c1cnnn1[C@@H](C)C(=O)[*:2]; Orn(CH(NH2)2) = NC(N)NCCC[C@H](N)C(=O)O; X1 = C(CS[*:2])CN(CCCS[*:3])[*:1]
# Test: PubChem AID 977610
# Settings: PDB protein-ligand complexes, literature Ki
structure (smiles),measurement,setting,value
CC[C@H](C)[C@@H]1NC(=O)[C@@H]2CCCN2C(=O)[C@H](C)n2nncc2[C@H]([C@@H](C)CC)NC(=O)[C@H](CO)NC(=O)[C@H](CCCCN)NC(=O)[C@H]([C@@H](C)O)NC(=O)[C@@H](NC(=O)[C@@H](N)CCCNC(N)N)CSSC[C@@H](C(=O)N[C@@H](Cc2ccccc2)C(=O)O)NC1=O (H-[Orn(CH(NH2)2)]CTKS[X2]PICF-OH; disulfide 2-9),Ki,"protein: bovine CATIONIC TRYPSIN, PDB entry 4abj",0.034 µM (active)
NC(=O)[C@H](CCC(=O)O)NC(=O)[C@H](CCC(=O)O)NC(=O)[C@H](Cc1cc(-c2ccc(-c3cccc(Cl)c3)cc2)no1)C[P+](O)(O)c1ccc(Br)cc1,Ki,"protein: Macrophage metalloelastase (F171D mutation), PDB entry 4gql",0.00026 µM (active)
NC(=O)[C@H](CCC(=O)O)NC(=O)[C@H](CCC(=O)O)NC(=O)[C@H](Cc1cc(-c2ccccc2)no1)C[P+](O)(O)c1ccc(Br)cc1,Ki,"protein: Macrophage metalloelastase (F171D mutation), PDB entry 4gr3",0.0155 µM (active)
OC[C@]1(F)OC[C@H](O)[C@@H](O)[C@@H]1O,Ki,"protein: ALPHA-1,4-GLUCAN LYASE ISOZYME 1, PDB entry 4amw",28300 µM (active)
OC[C@@]1(F)OC[C@H](O)[C@@H](O)[C@@H]1O,Ki,"protein: ALPHA-1,4-GLUCAN LYASE ISOZYME 1, PDB entry 4amx",6500 µM (active)
NC1NN=C(S(N)(=O)=O)S1 (configuration not stated),Ki,"protein: human carbonic anhydrase II, PDB entry 2hnc",0.06 µM (active)
C[C@@H]1C[C@H]2[C@@H]3CCC4=CC(=O)C=C[C@]4(C)[C@@]3(Cl)[C@@H](O)C[C@]2(C)[C@@]1(OC(=O)c1ccco1)C(O)CCl (some centres not stated),Ki,"protein: Glucocorticoid receptor GR LBD, PDB entry 4p6w",0.0007 µM (active)
Nc1[nH]c(N)c2ccccc12,Ki,"protein: PDE10A2, PDB entry 4llj",380 µM (active)
CCNC(=O)CN[C@@H](C(=O)N1CC[C@H]1C(=O)NCc1ccc(C(N)N)cc1)C1CCCCC1,Ki,"protein: THROMBIN, PDB entry 4baq",0.00098 µM (active)
CNC(=O)CN[C@@H](C(=O)N1CC[C@H]1C(=O)NCc1ccc(C(N)N)cc1)C1CCCCC1,Ki,"protein: THROMBIN, PDB entry 4ban",0.00243 µM (active)
CCCNC(=O)CN[C@@H](C(=O)N1CC[C@H]1C(=O)NCc1ccc(C(N)N)cc1)C1CCCCC1,Ki,"protein: THROMBIN, PDB entry 4bak",0.00122 µM (active)
CC[C@H](C)[C@H](NC(C)=O)C(=O)N[C@@H](Cc1ccc(O)cc1)C(=O)N[C@@H](Cc1ccc(O)cc1)[P+](O)(O)O,Ki,"protein: Human angiotenisn converting enzyme N-domain, PDB entry 4bzs",0.075 µM (active)
O=C(N[C@@H](Cc1ccccc1)[P+](O)(O)C[C@H](Cc1cc(-c2ccccc2)no1)C(=O)N[C@@H](Cc1ccc(O)cc1)C(=O)O)OCc1ccccc1,Ki,"protein: ANGIOTENSIN-CONVERTING ENZYME, PDB entry 4ca8",0.21 µM (active)
O=C(N[C@@H](Cc1ccccc1)[P+](O)(O)C[C@@H](Cc1cc(-c2ccccc2)no1)C(=O)N[C@@H](Cc1ccc(O)cc1)C(=O)O)OCc1ccccc1,Ki,"protein: ANGIOTENSIN-CONVERTING ENZYME N-DOMAIN, PDB entry 4ca6",0.18 µM (active)
same,Ki,"protein: ANGIOTENSIN-CONVERTING ENZYME, PDB entry 4ca5",0.00041 µM (active)
same,Ki,"protein: ANGIOTENSIN-CONVERTING ENZYME, PDB entry 4ca7",0.044 µM (active)
CC(C)C[C@H](NC(=O)[C@@H]1CSS[C@H]2CSSC[C@H](NC(=O)CNC(=O)[C@H](CCCN=C(N)N)NC(=O)CNC(=O)[C@H](CC(C)C)NC(=O)[C@H](C)NC(=O)[C@@H](NC(=O)CN)C2)C(=O)N[C@@H](CCC(=O)O)C(=O)N[C@@H](CC(N)=O)C(=O)N[C@@H](Cc2cnc[nH]2)C(=O)N[C@@H](CCCN=C(N)N)C(=O)N1)C(N)=O,Ki,"protein: Urokinase-type plasminogen activator, PDB entry 4os4",13.6 µM (active)
CC(C)C[C@H](NC(=O)[C@@H]1CSSCCCN2CCCSSC[C@H](NC(=O)CNC(=O)[C@H](CCCN=C(N)N)NC(=O)CNC(=O)[C@H](CC(C)C)NC(=O)[C@H](C)NC(=O)[C@@H](NC(=O)CN)CC2=O)C(=O)N[C@@H](CCC(=O)O)C(=O)N[C@@H](CC(N)=O)C(=O)N[C@@H](Cc2cnc[nH]2)C(=O)N[C@@H](CCCN=C(N)N)C(=O)N1)C(N)=O (H-GDALGRGCENHRCL-NH2; linker 2-8-13 via X1),Ki,"protein: Urokinase-type plasminogen activator, PDB entry 4os7",24 µM (active)
CC(C)C[C@H](NC(=O)[C@@H]1CSS[C@@H]2CSSC[C@H](NC(=O)CNC(=O)[C@H](CCCN=C(N)N)NC(=O)CNC(=O)[C@H](CC(C)C)NC(=O)[C@H](C)NC(=O)[C@@H](NC(=O)CN)C2)C(=O)N[C@@H](CCC(=O)O)C(=O)N[C@@H](CC(N)=O)C(=O)N[C@@H](Cc2cnc[nH]2)C(=O)N[C@@H](CCCN=C(N)N)C(=O)N1)C(N)=O,Ki,"protein: Urokinase-type plasminogen activator, PDB entry 4os1",2.5 µM (active)
CC(C)C[C@H](NC(=O)[C@@H]1CSSC[C@H]2C[C@H](NC(=O)CN)C(=O)N[C@@H](C)C(=O)N[C@@H](CC(C)C)C(=O)NCC(=O)N[C@@H](CCCN=C(N)N)C(=O)NCC(=O)N[C@@H](CSS2)C(=O)N[C@@H](CCC(=O)O)C(=O)N[C@@H](CC(N)=O)C(=O)N[C@@H](Cc2cnc[nH]2)C(=O)N[C@@H](CCCN=C(N)N)C(=O)N1)C(N)=O,Ki,"protein: Urokinase-type plasminogen activator, PDB entry 4os5",23.7 µM (active)
C[C@@H](N)C(=O)N[C@H](C)C(=O)O (H-[dA]-[dA]-OH),Ki,"protein: vancomycin resistance D,D-dipeptidase/D,D-pentapeptidase VanXYc D59S mutant, PDB entry 4oak",59.7 µM (active)
O=c1[nH]c(=O)n([C@@H]2O[C@H](CO[P+](O)(O)O[P+](O)(O)O[C@H]3O[C@H](CO)[C@H](O)[C@H](O)[C@H]3O)[C@@H](O)[C@H]2O)cc1-c1ccccc1,Ki,"protein: Histo-blood group ABO system transferase, PDB entry 3v0l",3 µM (active)
O=c1[nH]c(=O)n([C@@H]2O[C@H](CO[P+](O)(O)O[P+](O)(O)O)[C@@H](O)[C@H]2O)cc1-c1ccc(CO)s1,Ki,"protein: Histo-blood group ABO system transferase, PDB entry 3v0p",0.53 µM (active)
N[C@](CF)(Cc1c[nH]c2ccccc12)C(=O)O,Ki,"protein: Pyridoxal-dependent decarboxylase domain protein RUMGNA-01526, PDB entry 4obv",178000 µM (active)
CN(C)CCOc1cccc(-c2ccc(Cl)cc2)c1CN1CCN(c2ccc(C(=O)NS(=O)(=O)c3ccc(NCC4CCOCC4)c([N+](=O)[O-])c3)c(Oc3ccc4[nH]ccc4c3)c2)CC1,Ki,"protein: Apoptosis regulator Bcl-2, PDB entry 4lxe",0.0001 µM (active)
same,Ki,"protein: Apoptosis regulator Bcl-2, PDB entry 4man",1e-05 µM (active)
CN1C(=O)[C@@](CCC2CCCCC2)(C[C@H]2CCC[C@@H](Nc3ccc4ccccc4n3)C2)N=C1N,Ki,"protein: Beta-secretase 1 BACE 1, PDB entry 4r95",0.014 µM (active)
COc1ccc(-c2cc(Oc3cc(C)cc(OC)c3)cc(C)n2)cc1,Ki,"protein: Macrophage migration inhibitory factor-like protein MIF, PDB entry 4p7s",0.038 µM (active)
Cc1cc(Oc2cccc(O)c2)cc(-c2ccccc2)n1,Ki,"protein: Macrophage migration inhibitory factor-like protein MIF, PDB entry 4p7m",0.039 µM (active)
COc1cc(O)c2c(c1)/C=C/C[C@H](O)[C@H](O)C(O)CCC[C@H](C)OC2=O (some centres not stated),Ki,"protein: Tak1-Tab1 fusion protein, PDB entry 4gs6",0.071 µM (active)
Cc1ncc(CO[P+](O)(O)O)c(CNc2co[nH]c2=O)c1O,Ki,"protein: methionine gamma-lyase MGL, PDB entry 4oma",68 µM (active)
CCCN1CCC(c2nc3c(C(N)=O)cccc3[nH]2)CC1,Ki,"protein: Poly [ADP-ribose] polymerase 1, PARP-1, PDB entry 2rcw",0.008 µM (active)
O=C(O)Cc1nn(Cc2nc3cc(C(F)(F)F)ccc3s2)c(=O)c2ccccc12,Ki,"protein: Lactoylglutathione lyase, PDB entry 4kyh",1.2 µM (active)
O=C(NS(=O)(=O)c1ccc(NC2CCOCC2)c([N+](=O)[O-])c1)c1ccc(N2CCN(CC3=C(c4ccc(Cl)cc4)CCOC3)CC2)cc1,Ki,"protein: Apoptosis regulator Bcl-2, PDB entry 4lxd",0.059 µM (active)
CC1(C)CCC(c2ccc(Cl)cc2)=C(CN2CCN(c3ccc(C(=O)NS(=O)(=O)c4ccc(N[C@H](CCN5CCOCC5)CSc5ccccc5)c(S(=O)(=O)C(F)(F)F)c4)cc3)CC2)C1,Ki,"protein: Apoptosis regulator Bcl-2, PDB entry 4lvt",4.4e-05 µM (active)
CSCC[C@@H]1NC(=O)[C@H](CCCNC(N)N)NC(=O)[C@H](Cc2cnc[nH]2)NC(=O)[C@H](CC(N)=O)NC(=O)[C@H](CCC(=O)O)NC(=O)[C@H](CC(C)C)NC(=O)CNC(=O)[C@H](CCCNC(N)N)NC(=O)[C@H](Cc2c[nH]c3ccccc23)NC(=O)[C@H](CO)NC(=O)[C@@H](N)CSSC[C@@H](C(=O)O)NC1=O (H-CSW[Orn(CH(NH2)2)]GLENH[Orn(CH(NH2)2)]MC-OH; disulfide 1-12),Ki,"protein: Plasminogen activator, urokinase, PDB entry 2nwn",0.5 µM (active)
NC(=O)C[C@@H]1NC(=O)[C@@H](N)CSSC[C@@H](C(=O)NCC(=O)O)NC(=O)[C@H](CCCN=C(N)N)NC(=O)CNC1=O (H-CNGRCG-OH; disulfide 1-5),Ki,"protein: Aminopeptidase N pAPN, PDB entry 4ou3",38.7 µM (active)
CC(C)C[C@H](NC(=O)[C@@H]1CSS[C@@H]2CSSC[C@H](NC(=O)CNC(=O)[C@H](CCCN=C(N)N)NC(=O)CNC(=O)[C@H](CC(C)C)NC(=O)[C@@H](NC(=O)CN)C2)C(=O)N[C@@H](CCC(=O)O)C(=O)N[C@@H](CC(N)=O)C(=O)N[C@@H](Cc2cnc[nH]2)C(=O)N[C@@H](CCCN=C(N)N)C(=O)N1)C(N)=O,Ki,"protein: Urokinase-type plasminogen activator, PDB entry 4os2",0.2 µM (active)
CC(C)C[C@H](NC(=O)[C@@H]1CSSC[C@H]2C[C@H](NC(=O)CN)C(=O)N[C@@H](CC(C)C)C(=O)NCC(=O)N[C@@H](CCCN=C(N)N)C(=O)NCC(=O)N[C@@H](CSS2)C(=O)N[C@@H](CCC(=O)O)C(=O)N[C@@H](CC(N)=O)C(=O)N[C@@H](Cc2cnc[nH]2)C(=O)N[C@@H](CCCN=C(N)N)C(=O)N1)C(N)=O,Ki,"protein: Urokinase-type plasminogen activator, PDB entry 4os6",0.36 µM (active)
"CC(C)C[C@H](NC(=O)[C@@H]1CSSC[C@H](N)C(=O)N[C@H]2CSSC[C@H](NC(=O)CNC(=O)[C@H](CCCNC(N)N)NC(=O)CNC(=O)[C@H](CC(C)C)NC2=O)C(=O)N[C@@H](CCC(=O)O)C(=O)N[C@@H](CC(N)=O)C(=O)N[C@@H](Cc2cnc[nH]2)C(=O)N[C@@H](CCCNC(N)N)C(=O)N1)C(N)=O (H-CCLG[Orn(CH(NH2)2)]GCENH[Orn(CH(NH2)2)]CL-NH2; disulfide 1-12, 2-7)",Ki,"protein: Urokinase-type plasminogen activator (C122A, N145Q mutation), PDB entry 4gly",7.7 µM (active)
O=c1cc(-c2ccc(Br)cc2)oc2ccccc12,Ki,"protein: Tankyrase-2, PDB entry 4kzu",0.313 µM (active)
COc1ccc(CC[C@@H](OC(=O)[C@@H]2CCCCN2C(=O)[C@H](c2cc(OC)c(OC)c(OC)c2)[C@@H]2CC=CCC2)c2cccc(OCC(=O)NCc3c(O)ccc4cc5ccc(=O)cc-5oc34)c2)cc1OC,Ki,"protein: Peptidyl-prolyl cis-trans isomerase FKBP4 FKBP52FK1FK2, PDB entry 4tw8",2.61 µM (active)
COc1ccc(CC[C@@H](OC(=O)[C@@H]2CCCCN2C(=O)[C@H](c2cc(OC)c(OC)c(OC)c2)[C@@H]2C=CCCC2)c2cccc(OCCN3CCOCC3)c2)cc1OC,Ki,"protein: Peptidyl-prolyl cis-trans isomerase FKBP5 FKBP51FK1, PDB entry 4tw7",0.026 µM (active)
C=CC[C@H](C(=O)N1CCCC[C@H]1C(=O)O[C@H](CCc1ccc(OC)c(OC)c1)c1cccc(OCC(=O)O)c1)c1cc(OC)c(OC)c(OC)c1,Ki,"protein: Peptidyl-prolyl cis-trans isomerase FKBP5 FKBP51FK1, PDB entry 4tw6",61 µM (active)
OC[C@H]1CNC[C@@H](O)[C@@H]1O,Ki,"protein: Beta-glucosidase 1, PDB entry 4iic",14 µM (active)
OC[C@H]1CNC[C@@H](O)[C@@H]1O[C@@H]1O[C@H](CO)[C@@H](O)[C@H](O)[C@@H]1O,Ki,"protein: GH26 beta-mannanase CjMan26C from Cellvibrio japonicus, PDB entry 4cd4",0.263 µM (active)
same,Ki,"protein: GH113 beta-mannanase AaManA from Alicyclobacillus acidocaldarius, PDB entry 4cd6",260 µM (active)
